{
  "source": "PubChem BioAssay AID1159580",
  "about": "(chemical genetic matrix, 2015)",
  "experiment": "chemical genetic growth profiling, strain panel (AID 1159580);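 note: tested at 20 µM; growth read once vehicle control cultures reached saturation at 30 °C; 1 = growth at the plate median or of vehicle wells; lower values mean less growth of the strain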",
  "conditions": "S. cerevisiae deletion strains, growth OD",
  "note": "“And” between values parts separate entries of the source, which are not always exact repeats. Equal values may be shown once. Screen size: about 5,500 compounds; about 2,000 (36%) were called active. Roughly 18% stayed inconclusive and do not appear here. Cut-off read from the data, not from the text of the source: active = normalized growth mostly below about 0.91 (no sharp cut-off); inconclusive = no clear call, values can overlap the other calls; inactive = mostly above about 0.92. This is one part of the list.",
  "data": [
    {"smiles": "CO/N=C(\\C(=O)NC1C(=O)N2C(C(=O)O)=C(COC(N)=O)CSC12)c1ccco1", "note": "(stereo unspecified)", "values": [
      {"measurement": "normalized growth", "setting": "locus YAL021C, strain ccr4, stronger effect = lower value", "result": "0.988 (inactive)"},
      {"measurement": "normalized growth", "setting": "locus YAL026C, strain drs2, stronger effect = lower value", "result": "0.984 (inactive)"},
      {"measurement": "normalized growth", "setting": "locus YAL030W, strain snc1, stronger effect = lower value", "result": "0.977 (inactive)"},
      {"measurement": "normalized growth", "setting": "locus YBL061C, strain skt5, stronger effect = lower value", "result": "0.967 (inactive)"},
      {"measurement": "normalized growth", "setting": "locus YBR009C, strain hhf1, stronger effect = lower value", "result": "0.985 (inactive)"},
      {"measurement": "normalized growth", "setting": "locus YBR021W, strain FUR4, stronger effect = lower value", "result": "0.0938 (active)"},
      {"measurement": "normalized growth", "setting": "locus YBR023C, strain chs3, stronger effect = lower value", "result": "0.964 (inactive)"},
      {"measurement": "normalized growth", "setting": "locus YBR171W, strain sec66, stronger effect = lower value", "result": "0.958 (inactive)"},
      {"measurement": "normalized growth", "setting": "locus YBR229C, strain ROT2, stronger effect = lower value", "result": "0.0259 (active)"},
      {"measurement": "normalized growth", "setting": "locus YBR231C, strain swc5, stronger effect = lower value", "result": "0.971 (inactive)"},
      {"measurement": "normalized growth", "setting": "locus YBR279W, strain paf1, stronger effect = lower value", "result": "0.975 (inactive)"},
      {"measurement": "normalized growth", "setting": "locus YCL011C, strain gbp2, stronger effect = lower value", "result": "0.968 (inactive)"},
      {"measurement": "normalized growth", "setting": "locus YCL016C, strain dcc1, stronger effect = lower value", "result": "0.969 (inactive)"},
      {"measurement": "normalized growth", "setting": "locus YCL029C, strain bik1, stronger effect = lower value", "result": "0.0647 (active)"},
      {"measurement": "normalized growth", "setting": "locus YCL061C, strain MRC1, stronger effect = lower value", "result": "0.969 (inactive)"},
      {"measurement": "normalized growth", "setting": "locus YCL069W, strain vba3, stronger effect = lower value", "result": "0.977 (inactive)"},
      {"measurement": "normalized growth", "setting": "locus YCR088W, strain abp1, stronger effect = lower value", "result": "0.975 (inactive)"},
      {"measurement": "normalized growth", "setting": "locus YDL005C, strain med2, stronger effect = lower value", "result": "0.969 (inactive)"},
      {"measurement": "normalized growth", "setting": "locus YDL035C, strain GPR1, stronger effect = lower value", "result": "0.0509 (active)"},
      {"measurement": "normalized growth", "setting": "locus YDL040C, strain nat1, stronger effect = lower value", "result": "0.981 (inactive)"},
      {"measurement": "normalized growth", "setting": "locus YDL074C, strain BRE1, stronger effect = lower value", "result": "0.0872 (active)"},
      {"measurement": "normalized growth", "setting": "locus YDL101C, strain DUN1, stronger effect = lower value", "result": "0.0518 (active)"},
      {"measurement": "normalized growth", "setting": "locus YDL185W, strain tfp1, stronger effect = lower value", "result": "0.0709 (active)"},
      {"measurement": "normalized growth", "setting": "locus YDL192W, strain arf1, stronger effect = lower value", "result": "0.0602 (active)"},
      {"measurement": "normalized growth", "setting": "locus YDR001C, strain nth1, stronger effect = lower value", "result": "0.976 (inactive)"},
      {"measurement": "normalized growth", "setting": "locus YDR069C, strain doa4, stronger effect = lower value", "result": "0.988 (inactive)"},
      {"measurement": "normalized growth", "setting": "locus YDR101C, strain arx1, stronger effect = lower value", "result": "0.0636 (active)"},
      {"measurement": "normalized growth", "setting": "locus YDR137W, strain rgp1, stronger effect = lower value", "result": "0.945 (inactive)"},
      {"measurement": "normalized growth", "setting": "locus YDR159W, strain sac3, stronger effect = lower value", "result": "0.99 (inactive)"},
      {"measurement": "normalized growth", "setting": "locus YDR162C, strain NBP2, stronger effect = lower value", "result": "0.0497 (active)"},
      {"measurement": "normalized growth", "setting": "locus YDR195W, strain ref2", "result": "1 (inactive)"},
      {"measurement": "normalized growth", "setting": "locus YDR297W, strain sur2, stronger effect = lower value", "result": "0.972 (inactive)"},
      {"measurement": "normalized growth", "setting": "locus YDR318W, strain mcm21, stronger effect = lower value", "result": "0.062 (active)"},
      {"measurement": "normalized growth", "setting": "locus YDR334W, strain swr1, stronger effect = lower value", "result": "0.966 (inactive)"},
      {"measurement": "normalized growth", "setting": "locus YDR335W, strain msn5, stronger effect = lower value", "result": "0.975 (inactive)"},
      {"measurement": "normalized growth", "setting": "locus YDR388W, stronger effect = lower value", "result": "0.0594 (active)"},
      {"measurement": "normalized growth", "setting": "locus YDR392W, strain spt3, stronger effect = lower value", "result": "0.894 (inactive)"},
      {"measurement": "normalized growth", "setting": "locus YDR502C, strain sam2, stronger effect = lower value", "result": "0.057 (active)"},
      {"measurement": "normalized growth", "setting": "locus YEL003W, strain gim4, stronger effect = lower value", "result": "0.997 (inactive)"},
      {"measurement": "normalized growth", "setting": "locus YEL037C, strain rad23, stronger effect = lower value", "result": "0.967 (inactive)"},
      {"measurement": "normalized growth", "setting": "locus YEL061C, strain CIN8 (second series), stronger effect = lower value", "result": "0.976 (inactive)"},
      {"measurement": "normalized growth", "setting": "locus YEL061C, strain CIN8, stronger effect = lower value", "result": "0.0491 (active)"},
      {"measurement": "normalized growth", "setting": "locus YER015W, strain faa2, stronger effect = lower value", "result": "0.968 (inactive)"},
      {"measurement": "normalized growth", "setting": "locus YER016W, strain bim1, stronger effect = lower value", "result": "0.992 (inactive)"},
      {"measurement": "normalized growth", "setting": "locus YER110C, stronger effect = lower value", "result": "0.0738 (active)"},
      {"measurement": "normalized growth", "setting": "locus YER111C, strain swi4, stronger effect = lower value", "result": "0.976 (inactive)"},
      {"measurement": "normalized growth", "setting": "locus YER155C, strain BEM2 (second series), stronger effect = lower value", "result": "0.969 (inactive)"},
      {"measurement": "normalized growth", "setting": "locus YER155C, strain BEM2, stronger effect = lower value", "result": "0.0713 (active)"},
      {"measurement": "normalized growth", "setting": "locus YER167W, strain BCK2, stronger effect = lower value", "result": "0.0538 (active)"},
      {"measurement": "normalized growth", "setting": "locus YFR010W, strain ubp6, stronger effect = lower value", "result": "0.966 (inactive)"},
      {"measurement": "normalized growth", "setting": "locus YGL078C, strain dbp3, stronger effect = lower value", "result": "0.387 (active)"},
      {"measurement": "normalized growth", "setting": "locus YGL086W, strain mad1, stronger effect = lower value", "result": "0.0523 (active)"},
      {"measurement": "normalized growth", "setting": "locus YGL167C, strain pmr1, stronger effect = lower value", "result": "0.96 (inactive)"},
      {"measurement": "normalized growth", "setting": "locus YGL173C, strain kem1, stronger effect = lower value", "result": "0.969 (inactive)"},
      {"measurement": "normalized growth", "setting": "locus YGL227W, strain vid30, stronger effect = lower value", "result": "0.978 (inactive)"},
      {"measurement": "normalized growth", "setting": "locus YGL240W, strain doc1, stronger effect = lower value", "result": "0.989 (inactive)"},
      {"measurement": "normalized growth", "setting": "locus YGL248W, strain PDE1, stronger effect = lower value", "result": "0.0434 (active)"},
      {"measurement": "normalized growth", "setting": "locus YGL253W, strain hxk2, stronger effect = lower value", "result": "0.99 (inactive)"},
      {"measurement": "normalized growth", "setting": "locus YGR135W, strain pre9, stronger effect = lower value", "result": "0.0617 (active)"},
      {"measurement": "normalized growth", "setting": "locus YGR252W, strain gcn5, stronger effect = lower value", "result": "0.126 (active)"},
      {"measurement": "normalized growth", "setting": "locus YHR013C, strain ard1, stronger effect = lower value", "result": "0.964 (inactive)"},
      {"measurement": "normalized growth", "setting": "locus YHR027C, strain rpn1, stronger effect = lower value", "result": "0.978 (inactive)"},
      {"measurement": "normalized growth", "setting": "locus YHR030C, strain SLT2, stronger effect = lower value", "result": "0.0514 (active) and 1.05 (inactive)"},
      {"measurement": "normalized growth", "setting": "locus YHR079C, strain IRE1 (second series), stronger effect = lower value", "result": "0.0616 (active)"},
      {"measurement": "normalized growth", "setting": "locus YHR079C, strain IRE1, stronger effect = lower value", "result": "1.08 (inactive)"},
      {"measurement": "normalized growth", "setting": "locus YHR094C, strain hxt1, stronger effect = lower value", "result": "0.0582 (active)"},
      {"measurement": "normalized growth", "setting": "locus YHR129C, strain ARP1, stronger effect = lower value", "result": "0.056 (active)"},
      {"measurement": "normalized growth", "setting": "locus YHR142W, strain chs7, stronger effect = lower value", "result": "0.926 (inactive)"},
      {"measurement": "normalized growth", "setting": "locus YHR200W, strain rpn10, stronger effect = lower value", "result": "0.0599 (active)"},
      {"measurement": "normalized growth", "setting": "locus YIL066C, strain RNR3, stronger effect = lower value", "result": "0.0444 (active)"},
      {"measurement": "normalized growth", "setting": "locus YIL073C, strain SPO22, stronger effect = lower value", "result": "0.121 (active)"},
      {"measurement": "normalized growth", "setting": "locus YIL125W, strain kgd1, stronger effect = lower value", "result": "0.161 (active)"},
      {"measurement": "normalized growth", "setting": "locus YIR030C, strain dcg1, stronger effect = lower value", "result": "0.0751 (active)"},
      {"measurement": "normalized growth", "setting": "locus YJL092W, strain hpr5, stronger effect = lower value", "result": "0.98 (inactive)"},
      {"measurement": "normalized growth", "setting": "locus YJL095W, strain BCK1 (second series), stronger effect = lower value", "result": "0.98 (inactive)"},
      {"measurement": "normalized growth", "setting": "locus YJL095W, strain BCK1, stronger effect = lower value", "result": "0.0608 (active) and 1.03 (inactive)"},
      {"measurement": "normalized growth", "setting": "locus YJL115W, strain asf1, stronger effect = lower value", "result": "0.983 (inactive)"},
      {"measurement": "normalized growth", "setting": "locus YJL129C, strain trk1, stronger effect = lower value", "result": "0.971 (inactive)"},
      {"measurement": "normalized growth", "setting": "locus YJL134W, strain LCB3, stronger effect = lower value", "result": "0.0455 (active)"},
      {"measurement": "normalized growth", "setting": "locus YJL154C, strain vps35, stronger effect = lower value", "result": "0.971 (inactive)"},
      {"measurement": "normalized growth", "setting": "locus YJL164C, strain tpk1, stronger effect = lower value", "result": "0.977 (inactive)"},
      {"measurement": "normalized growth", "setting": "locus YJL166W, strain qcr8, stronger effect = lower value", "result": "0.962 (inactive)"},
      {"measurement": "normalized growth", "setting": "locus YJL168C, strain set2, stronger effect = lower value", "result": "0.0569 (active)"},
      {"measurement": "normalized growth", "setting": "locus YJL187C, strain SWE1 (second series), stronger effect = lower value", "result": "0.0486 (active)"},
      {"measurement": "normalized growth", "setting": "locus YJL187C, strain SWE1, stronger effect = lower value", "result": "0.971 (inactive)"},
      {"measurement": "normalized growth", "setting": "locus YJR043C, strain POL32, stronger effect = lower value", "result": "0.0695 (active)"}
    ]}
  ]
}
